Data on 5 compounds can be found in PubChem BioAssay.

Assay [1] can be described thus: Wnt pathway potentiators raising nuclear beta-catenin – imaging, WNT3A-conditioned medium, mouse C2C12, NPC library, primary screen (AID 1117326; in the data active = nuclear beta-catenin stimulation mostly above about 4.2%, no sharp cut-off; inactive = mostly below about 10%). The settings on record: stronger effect = higher value.
A short description of assay [2]: stimulators of insulin release from INS-1E, primary screen, cell-based, 5 mM glucose, NPC library (AID 1117329;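 active = compound raises insulin release from rat beta cells at 5 mM glucose, no numeric limit stated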). The settings on record: rat INS-1E insulin secretion, at 10 µM, stronger effect = higher value.
Assay [3] can be described thus: growth inhibition of GSK3B-pretreated HCT116 cells – cell-based, CellTiter-Glo, 0.2 to 20 µM (AID 1117336;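 active = compounds lowering colon cancer cell viability after pretreatment blocking the GSK3B kinase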). The settings on record: HCT116 viability after GSK3B inhibitor, at 20 µM, stronger effect = higher value. A general note: ATP-based viability assays read luminescence as a measure of living cells.
Assay [4] is described as follows: inhibition of endothelial tube formation, primary screen, imaging, VEGF stimulated, CD31 staining, tube area, NPC library (AID 1117340;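 active = compound that reduces growth-factor-driven endothelial tube area in a mixed cell culture, no cutoff stated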). The settings on record: VEGF-stimulated ADSC/ECFC co-culture, at 10 µM, stronger effect = higher value.
Assay [5] is described as follows: GLP1 release stimulators, primary, NCI-H716, NPC library (AID 1117341;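 active = compound raises GLP1 secretion from the human gut endocrine cells, with no numeric limit stated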). As to conditions: NCI-H716 cells, at 10 µM, stronger effect = higher value.
A short description of assay [6]: HCT116 colon cancer cell growth inhibition, primary screen, CellTiter-Glo luminescence, NPC library (AID 1117342;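 active = compounds that lower survival of HCT116 colon cancer cells in the luminescence readout, no numeric limit stated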). The settings on record: at 20 µM (top of the series).
Assay [7] is described as follows: reduced SW480 viability measured with CellTiter-Glo, NPC library, primary (AID 1117343;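 active = compounds that lower viability of the colon cancer cells in the luminescence readout, with no numeric limit stated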). As to conditions: CellTiter-Glo luminescence; at 20 µM (top of the series).
A short description of assay [8]: NPC library primary testing for decreased DLD-1 cell viability via CellTiter-Glo (AID 1117346;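 active = compounds that lower survival of DLD-1 colon cancer cells in the luminescence readout, no cutoff given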). As to conditions: DLD-1 viability, CellTiter-Glo luminescence; at 20 µM (top of the series).
Assay [9] in a line: viability loss with induced miR-34 in A549 – imaging, A549 dox-inducible miR-34, nuclei and caspase counts, primary screen (AID 1347080;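 active = compounds whose cell count with miR-34 switched on is under 0.7 times the count with it off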). As to conditions: A549 miR-34 inducible, Hoechst nuclei count, 48 h.
The nature of assay [10]: galactose survival enhancers in mitochondrial complex I cybrids – cell-based, galactose medium, ATP luminescence, primary screen (AID 1645843).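 Also: positive z means more ATP and so rescue of galactose-driven cybrid death.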 The settings on record: complex I mutant cybrid cells, 72 h, stronger effect = higher value.
Assay [11] in a line: P. berghei load reduction in hepatocytes – cell-based, HepG2, luciferase luminescence, HepG2 viability, primary screen (AID 624349; in the data active = parasite load remaining mostly below about 12%, no sharp cut-off; inactive = mostly above about 10%;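 also: 100% = mean of DMSO negative control wells on the same plate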). The settings on record: P. berghei liver stage in HepG2, luciferase luminescence, concentration not given here; parasite load remaining: stronger effect = lower value; viability: measured here: HepG2 viability without parasites.
Assay [12] has as its system Hepatitis C virus NS3 helicase. Kind of assay: blockers of NS3h binding to ssDNA – biochemical, fluorescence polarization, LOPAC1280 library, primary screen (AID 687035; in the data active = inhibition above about 37%). As to conditions: Purified HCV NS3 helicase, Cy5-dT15 ssDNA binding fluorescence polarization; stronger effect = higher value; concentration not given here.
Assay [13] in a line: compounds altering Cy5-DNA-NS3h complex signal – biochemical, LOPAC1280, artefact control for HCV NS3 helicase inhibitor project (AID 687037; call rule not given here). The settings on record: Cy5-DNA-NS3h complex fluorescence interference counterscreen. (In general: Counterscreens check selectivity or assay interference.)
In assay [14] the test system is Aerobactin synthetase IucA (Klebsiella pneumoniae, hypervirulent). Kind of assay: biochemical IucA inhibition screen of LOPAC library by absorbance (AID 1346212; call rule not given here;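 also: 100% = no compound wells and 0% = no enzyme wells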). The settings on record: IucA enzyme assay, absorbance (OD) readout; stronger effect = lower value;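 tested at 8 µM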.
Assay [15] is described as follows: MELAS cybrid and Rieske KO viability enhancers – cell-based, MELAS cybrids, Rieske KO mouse fibroblasts, CellTiter-Glo, primary screen (AID 1508586;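 active = mean z-score across replicates of 1.96 or higher in either the MELAS or the Rieske mutant cell line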;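 also: z relative to plate mean and SD of compound and empty wells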). The settings on record: low glucose.
Assay [16] deals with NAD(+) hydrolase SARM1 (Homo sapiens) (UniProt Q6SZW1). Briefly: blocking NAD cleavage by SARM1 SAM-TIR – cell lysate, NAD-Glo luminescence (AID 1508614;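 active = compound whose remaining NAD level is above about 45 nM, limit read from the data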;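 also: higher remaining NAD means stronger inhibition of SARM1 NADase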). The settings on record: SAM-TIR HEK293T lysate NADase, at 1 µM, stronger effect = higher value.
NAD(+) hydrolase SARM1 (Homo sapiens), sequence (Q6SZW1 whole entry, looked up): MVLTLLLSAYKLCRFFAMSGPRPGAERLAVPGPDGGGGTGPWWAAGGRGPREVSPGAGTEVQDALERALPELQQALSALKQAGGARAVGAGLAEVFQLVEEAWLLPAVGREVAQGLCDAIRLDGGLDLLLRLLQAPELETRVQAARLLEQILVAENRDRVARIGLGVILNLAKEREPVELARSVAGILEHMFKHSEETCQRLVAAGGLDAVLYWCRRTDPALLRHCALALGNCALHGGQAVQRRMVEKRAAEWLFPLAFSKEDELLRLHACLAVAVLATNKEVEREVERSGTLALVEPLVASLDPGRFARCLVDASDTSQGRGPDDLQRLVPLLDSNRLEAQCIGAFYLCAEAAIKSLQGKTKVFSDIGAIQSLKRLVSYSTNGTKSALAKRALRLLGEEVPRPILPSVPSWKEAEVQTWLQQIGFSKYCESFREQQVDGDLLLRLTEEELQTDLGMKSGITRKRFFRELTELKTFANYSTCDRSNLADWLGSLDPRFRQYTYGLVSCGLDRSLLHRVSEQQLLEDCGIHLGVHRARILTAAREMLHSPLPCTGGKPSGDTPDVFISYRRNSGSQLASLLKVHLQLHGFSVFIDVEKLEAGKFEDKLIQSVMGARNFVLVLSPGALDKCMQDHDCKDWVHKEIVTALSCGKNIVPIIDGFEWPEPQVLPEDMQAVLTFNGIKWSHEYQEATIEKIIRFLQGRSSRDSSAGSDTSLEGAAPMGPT
Assay [17] in a line: EMT-state selective cytotoxicity in co-culture – imaging, PC-3E GFP, TEM4-18 mCherry, primary screen (AID 1345086;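 active = compounds killing one labelled cell type while sparing the other, by normalised counts and ratio limits, not self-fluorescent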;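 also: cells exposed to compound for 72 h before imaging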;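 as to red/green cell ratio (normalised): normalised mesenchymal count divided by normalised epithelial count so high means epithelial killing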). As to conditions: PC-3E GFP / TEM4-18 mCherry co-culture, imaging cell counts, at 1 µM.
[18] abbreviates: stronger effect = lower value, cell number ratio, induced over uninduced.
[19] abbreviates: measured here: relative caspase fold change +Dox/-Dox.
Setting [20] is: measured here: total cells with miR-34 induction, stronger effect = lower value.
The mark [21] stands for this setting: measured here: total cells without miR-34 induction.
Setting [22] is: MELAS cybrid survival, CellTiter-Glo 48 h, stronger effect = higher value.
Where [23] appears, read: Rieske KO mouse fibroblast survival, CellTiter-Glo 72 h.

Several values for one entry are separate records, joined by “and”; a condition that tells them apart may be missing. Identical values can stand only once. Activity calls are given as the source filed them.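 The calls were made as follows, unless noted: active = z-score of at least 1.8 in each of two replicates, scored against plate mean and spread of sample wells; inactive = the rest.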

In the case of `O=C(O)c1ccc2[nH]cc(CCCCN3CC=C(c4ccccc4)CC3)c2c1`, the nuclear beta-catenin stimulation in assay [1] (at 10 µM) was -0.5% (inactive); in assay [1] (stimulation, at 2 µM), -1.8%. Further, the insulin secretion stimulation in [2] was 2.5% (inactive). The viability decrease in assay [3] was 5.1% (inactive). The tube area decrease in [4] was -17.1% (active). In addition, the GLP1 secretion stimulation in [5] was -2% (inactive). Further, the inhibition of viability in assay [6] is 18.8% (inactive). The viability decrease (inhibition) in assay [7] was -17.9% (inactive); in [8] it was -14.3% (inactive). The fold change is 0.916 (inactive) in [9] (setting [18]) and 1.13 in assay [9] (setting [19]). Moreover, the cell count in assay [9] (setting [20]) stood at 8600; in assay [9] (setting [21]), 9380. Moreover, the z-score in assay [10] was -0.035 (inactive).

As for `Clc1cccc(SC2CCNCC2)n1`, the nuclear beta-catenin stimulation in [1] (at 10 µM) is 1% (inactive); in assay [1] (stimulation, at 2 µM), 2%. Besides, in assay [2], the insulin secretion stimulation is 4.8% (inactive). In assay [3], the viability decrease was -32% (inactive). Moreover, the tube area decrease in assay [4] is 5.5% (inactive). The GLP1 secretion stimulation in assay [5] was 0.9% (inactive). Besides, the inhibition of viability in assay [6] was 11.5% (inactive). Further, the viability decrease (inhibition) is 17.2% (inactive) in assay [7] and -11.3% (inactive) in [8]. Also, the fold change in assay [9] (setting [18]) is 1.01 (inactive); in assay [9] (setting [19]) it was 0.88. Further, the cell count was found to be 8450 in [9] (setting [20]) and 8400 in assay [9] (setting [21]). Further, the z-score in assay [10] was -0.34 (inactive).

For `c1ccc(C2CC2)c(OCC2=NCCN2)c1`, in assay [11], the parasite load remaining was 45.2% (inactive). In addition, in assay [11], the viability was 96.5%. Further, the inhibition in [12] was -4% (inactive). Besides, the fluorescence ratio (interference) in [13] was 1 (inactive). In addition, the nuclear beta-catenin stimulation in [1] (at 10 µM) was 1.3% (inactive); in [1] (stimulation, at 2 µM) it was 0.6%. Also, the insulin secretion stimulation in [2] was -0.5% (inactive). In addition, the viability decrease in [3] was -54.5% (inactive). The tube area decrease in [4] is -3.7% (inactive). In [5], the GLP1 secretion stimulation was 10.4% (inactive). Further, the inhibition of viability in [6] was 5.23% (inactive). For the same compound, the viability decrease (inhibition) was 7% (inactive) in [7] and -2.1% (inactive) in assay [8]. The remaining activity in assay [14] is 98% (inactive). For the same compound, the z-score in [15] (setting [22]) is -0.68 (inactive); in assay [15] (setting [23]), -0.25; in assay [10] it was -0.075 (inactive) and 0.06 (inactive) and 0.195 (inactive).

With `C[C@]12CC[C@H](O)CC1=CC[C@@H]1[C@@H]2CC[C@]2(C)C(=O)CC[C@@H]12`, the parasite load remaining in assay [11] is 67.8% (inactive) and 14.9% (inactive). For the same compound, in assay [11], the viability was 72.6% and 126%. For the same compound, the nuclear beta-catenin stimulation in assay [1] (at 10 µM) was 3.7% (inactive); in assay [1] (stimulation, at 2 µM) it was 1.2%. Besides, the insulin secretion stimulation in [2] is -3% (inactive). Further, the viability decrease in assay [3] was 3.8% (inactive). For the same compound, the tube area decrease in assay [4] was 8% (inactive). Further, the GLP1 secretion stimulation in assay [5] was 1.9% (inactive). The inhibition of viability in [6] was -21.8% (inactive). The values for the viability decrease (inhibition) in [7] and in assay [8] were 113% (active) and 8.95% (inactive), respectively. Further, the fold change in [9] (stronger effect = lower value) is 0.917 (inactive); in assay [9] (setting [19]) it was 1.38. Moreover, the values for the cell count in assay [9] (setting [20]) and in [9] (setting [21]) were 8820 and 9620, respectively. In addition, the z-score in assay [15] (setting [22]) is 0.542 (inactive); in [15] (setting [23]) it was -0.656; in [10] it was -0.16 (inactive). For the same compound, the remaining NAD in assay [16] was 10 nM (inactive).

As for `O=[N+]([O-])c1ccc([As](=O)(O)O)cc1`, the nuclear beta-catenin stimulation is 2.2% (inactive) in [1] (at 10 µM) and 1% in assay [1] (stimulation, at 2 µM). In addition, in assay [2], the insulin secretion stimulation was -1.1% (inactive). For the same compound, in assay [3], the viability decrease was -9.2% (inactive). Besides, the tube area decrease in [4] is 3.2% (inactive). The GLP1 secretion stimulation in [5] was -5.4% (inactive). For the same compound, the inhibition of viability in assay [6] was -30.4% (inactive). For the same compound, the viability decrease (inhibition) in [7] is 101% (active); in assay [8] it was -9.5% (inactive). Moreover, the red/green cell ratio (normalised) in [17] (actives lie on both sides) is 0.85 (inactive). Also, the values for the normalised cell number in assay [17] (measured here: epithelial PC-3E GFP cell survival) and in assay [17] (measured here: mesenchymal TEM4-18 mCherry cell survival) were 1.16 and 0.99, respectively. For the same compound, the fold change in assay [9] (stronger effect = lower value) is 0.887 (inactive); in [9] (setting [19]), 1.5. The values for the cell count in [9] (setting [20]) and in assay [9] (setting [21]) were 8880 and 10000, respectively. Moreover, the remaining NAD in assay [16] is 10 nM (inactive).

The term viability denotes a read-out of living cells in per cent, often relative to untreated cells. One may read the inhibition as the drop in the measured response relative to a control, in per cent. Broadly, the remaining activity is the activity still measured, relative to the control.
